A selection: hits, their analogues and other compounds. The true share with any hit is near 3.4%.
TEAD-YAP block: TEAD-YAP interaction inhibition; HEK-TIYL cells, TEAD-Gal4/YAP UAS-luciferase luminescence; inhibition, % at 9.12 µM; actives 1.4% (n = 640,000); AID 1259422; in the data active = inhibition above about 32%;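 also: 0% = median of test compound wells and 100% = reference inhibitor wells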
GPR151 ag: activators of human GPR151; PathHunter beta-arrestin GPR151 cells, luminescence; activation, % at 11.2 µM; Q8TDV0; actives 1% (n = 650,000); in the data active = activation above about 4.9%;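 also: 0% = median of compound wells and 100% = cells with positive control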
FBW7 act: human FBW7 E3 ligase activation, primary screen | AlphaScreen FBW7–phospho-cyclin E peptide binding, activator screen | normalized activity (activation), % at 26.1 µM | Q969H0 | actives 0.13% (n = 650,000); in the data active = normalized activity above about 1.9%;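 also: purified mutant Fbw7 with reduced substrate affinity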
MITF primary: blocks human microphthalmia-associated transcription factor | O75030 | AlphaScreen MITF homodimerization, bead proximity signal | inhibition, % at 2.6 µM | actives 0.91% (n = 650,000) | AID 1259374; in the data active = inhibition above about 50%;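 also: 0% = vehicle wells with protein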
GPR151 conf act: confirmation of human GPR151 activators. 6,700 tested, under 10 active. GPR151 PathHunter beta-arrestin cells, luminescence, 90 min; % of EA-reagent control over plate median. shares compounds with GPR151 ag. activation, % at 11.2 µM;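 active = mean percent activation across replicates above the confirmation screen cutoff of 4.91%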
GPR119 ag: GPR119 activation, counter-screen for GPR151 activators; shares compounds with GPR151 ag; GPR119 PathHunter beta-arrestin cells, luminescence, 90 min; 0 = compound-well median, 100 = enzyme-acceptor control; activation, % at 11.2 µM; actives 0.3% (n = 6,700);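 active = mean percent activation in the counterscreen above 29.09%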;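 also: counterscreen on off-target GPR119 to flag nonselective hits from the GPR151 activator screen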
Target sequence (Q8TDV5 whole entry, looked up): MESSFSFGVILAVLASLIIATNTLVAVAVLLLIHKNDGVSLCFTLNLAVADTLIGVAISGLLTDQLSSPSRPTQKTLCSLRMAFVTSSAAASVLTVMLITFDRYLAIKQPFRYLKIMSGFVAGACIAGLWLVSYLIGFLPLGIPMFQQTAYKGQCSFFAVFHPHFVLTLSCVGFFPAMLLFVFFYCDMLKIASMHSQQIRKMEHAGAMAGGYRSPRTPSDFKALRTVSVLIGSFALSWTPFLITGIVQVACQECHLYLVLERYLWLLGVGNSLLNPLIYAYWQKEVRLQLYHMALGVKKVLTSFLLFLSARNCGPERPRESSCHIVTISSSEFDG
* marks the source's active call; other numbers are inactive results.

Screening O=C(NCCc1nnc2n1CCN(Cc1ccccn1)CC2)C1CCCCC1 returned TEAD-YAP block 1.5, GPR151 ag 0.7, FBW7 act 0.0 and MITF primary 29.1.
`Cc1sc2nc(C3CC3)n(C3CCN(C(=O)c4ccccn4)CC3)c(=O)c2c1C` gave TEAD-YAP block -30.6, GPR151 ag 6.5*, FBW7 act 0.5, MITF primary -13.0, GPR151 conf act 1.4 and GPR119 ag 3.3.
`Cc1ccc(S(=O)(=O)N2CCCC(N3CCOCC3)C2)s1` (stereo not given) gave TEAD-YAP block -2.2, GPR151 ag 6.3*, FBW7 act 0.0, MITF primary 5.1, GPR151 conf act 0.0 and GPR119 ag 4.0.
For CCOc1ccc(/C=N/NC(=O)c2nc(Cl)c(Cl)c(N)c2Cl)cc1 the results were TEAD-YAP block 3.6, GPR151 ag -0.3, FBW7 act 0.0 and MITF primary 11.1.
CCC(C)CC(=O)N1CCC(C2(CCC(C)C)NC(=O)N(CCN(C)C)C2=O)CC1 (stereo not given) was read as TEAD-YAP block 8.5, GPR151 ag 7.5*, FBW7 act 0.2, MITF primary 7.5, GPR151 conf act 0.4 and GPR119 ag -3.6.
CCN(CC(F)(F)C(F)F)c1ccc(C=O)cc1 was read as TEAD-YAP block 15.3, GPR151 ag 0.0, FBW7 act 0.1 and MITF primary 5.1.
`Cc1cc(C)c(/C=C2\SC(N)=NC2=O)c(C)c1` gave TEAD-YAP block -3.2, GPR151 ag 7.8*, FBW7 act 0.2, MITF primary -4.0, GPR151 conf act -0.1 and GPR119 ag -1.4.
For CC(NS(=O)(=O)c1ccc(OCC(=O)Nc2ccccc2)c(Cl)c1)c1ccccc1 (stereo not given) the results were TEAD-YAP block -2.7, GPR151 ag 6.1*, FBW7 act 0.2, MITF primary -20.2, GPR151 conf act 0.7 and GPR119 ag 4.5.
For CCOC(=O)c1c(NC(=O)CCl)sc2c1CCC2 the results were TEAD-YAP block 7.9, GPR151 ag -0.6, FBW7 act -0.2 and MITF primary 4.1.
`COc1ccc(-c2cc(C#N)nc(N3CCN(c4ccccc4)CC3)n2)cc1` gave TEAD-YAP block -0.5, GPR151 ag 5.2*, FBW7 act 0.0, MITF primary -13.8, GPR151 conf act 0.0 and GPR119 ag -2.5.
O=C(NCC1Cc2cccc(-c3ccncc3)c2O1)c1cccc(Cn2cccn2)c1 (stereo not given) was read as TEAD-YAP block 2.2, GPR151 ag 9.0*, FBW7 act -0.1, MITF primary -2.7, GPR151 conf act 0.3 and GPR119 ag 8.3.
`COc1ccc(/C(O)=C2/C(=O)C(=O)N(CCN3CCOCC3)C2c2ccc(C(C)(C)C)cc2)cc1` (stereo not given) gave TEAD-YAP block 2.7, GPR151 ag 7.0*, FBW7 act -0.1, MITF primary 9.8, GPR151 conf act -0.7 and GPR119 ag -5.0.
`CCCCOc1ccc(C(=O)NCC(=O)OC(C)C(=O)NC(=O)NCC)cc1` (stereo not given) gave TEAD-YAP block 2.3, GPR151 ag -0.1, FBW7 act -0.1 and MITF primary 4.5.
CS(=O)(=O)N1CCN(C2CCCC2)CC1 was read as TEAD-YAP block 2.9, GPR151 ag 0.7, FBW7 act -0.1 and MITF primary 21.4.
Screening Cc1ccccc1C(=O)NC(=S)Nc1ccc(Cc2ccncc2)cc1 returned TEAD-YAP block 8.1, GPR151 ag 18.7*, FBW7 act 0.3, MITF primary 18.9, GPR151 conf act -0.3 and GPR119 ag -15.8.
For O=S(=O)(NCC(c1ccco1)S(=O)(=O)c1cccs1)c1ccc(F)cc1 (stereo not given) the results were TEAD-YAP block -4.3, GPR151 ag 1.4, FBW7 act 0.0 and MITF primary -23.2.
For COc1ccc(CN(C)CCN(C)C)cc1OC the results were TEAD-YAP block -7.1, GPR151 ag -0.3, FBW7 act 0.4 and MITF primary 15.7.
Screening Cc1ccc(NC(=O)c2sc3nc(C)nc(N4CCN(c5ccccn5)CC4)c3c2C)c(Br)c1 returned TEAD-YAP block 0.9, GPR151 ag 8.8*, FBW7 act 0.0, MITF primary -0.7, GPR151 conf act -0.6 and GPR119 ag 11.2.

Assay outcomes from PubChem.
